The record followed here is PubChem BioAssay (NCATS).

Records with an inconclusive call do not appear. Activity calls are given as the source filed them. Calls come from the whole dose curve; as a rule, active = well fitted inhibition curve with a large enough effect; inconclusive = small, poorly fitted or top-dose-only effect; inactive = flat fitted curve, though single readings scatter.
% is set by controls: 0 for no effect and ±100 for the full control effect.

For the assay, the target named is Calcium and integrin-binding protein 1 (Homo sapiens) (UniProt Q99828). The assay can be described thus: Primary qHTS for Identification of Calcium Integrin Binding Protein 1 (CIB1) Competitor (AID 1508620).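 Note: GST tagged CIB1 binding a fluorescein labelled alphaIIb integrin peptide tracer; top concentration of the series differs between compounds.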 To be noted: CIB1-GST / FITC-alphaIIb peptide fluorescence polarization; series mostly up to 114 µM; activity change, negative = inhibition: at the top concentration. The gist of the method: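 CIB1-GST (1 uM final) and compound incubated 15 min at room temperature before adding FITC-alphaIIb peptide tracer (100 nM final). Competition for binding read by fluorescence polarization (ex 480, em 540) after another 15 min at room temperature.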
Chain of Calcium and integrin-binding protein 1 (Homo sapiens) (Q99828 whole entry, looked up): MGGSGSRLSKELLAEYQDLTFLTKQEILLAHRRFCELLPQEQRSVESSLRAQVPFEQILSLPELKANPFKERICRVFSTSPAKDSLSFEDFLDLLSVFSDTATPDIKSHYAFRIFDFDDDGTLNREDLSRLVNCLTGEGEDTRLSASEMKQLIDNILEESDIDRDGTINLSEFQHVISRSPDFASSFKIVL
Turning to `c1nc(NCC2CCCCC2)c2cc(-c3ccc4c(c3)OCO4)ccc2n1`, the “activity change, negative = inhibition” value is 21.6% (inactive). Still for that read-out and setting: under `Nc1cccc(CNc2ccc(S(=O)(=O)Nc3nccs3)cc2)c1O` stands -17.1% [at 30.2 µM] (inactive).

For the molecule `O=C(/C=C/c1ccc2c(c1)OCO2)Nc1cccc([S+](=O)([O-])Nc2ccccc2F)c1`, the Potency entry was “inactive”.

`COc1ccc(C2C3=C(N=CN(CCN4CCOCC4)C3N)Oc3ccccc32)cc1OC` (stereo not given): the “activity change, negative = inhibition” value was -0.303% (inactive). For `O=C(N/C=C/c1ccccc1)c1cccc([S+](=O)([O-])Nc2ccccc2F)c1`, the “activity change, negative = inhibition” value is 4.59% (inactive).

As for `Cc1cnc(-c2ccccc2C(C)O)nc1NCc1ccc(-c2cccnc2)cc1` (stereo not given), the “activity change, negative = inhibition” value was -11.9% (inactive). On the same count and under the same terms, under `CS(=O)(=O)c1ccc(C(=O)OCC(=O)N2Cc3ccccc3C2)cc1[N+](=O)[O-]` stands -29.6% (inactive); under `Cc1ccc2nc3sc(C(=O)NC4CCCC4)cc3cc2c1`, 7.06% (inactive). The same measure, in the same setting: under `O=C(O)c1ccc(O)c2ncc(-c3ccc(C(=O)N4CCNCC4)cc3)cc12` stands -2.37% (inactive); under `O=C(Nc1cncc(-c2cccc3ccccc23)c1)c1cccs1`, -1.65% (inactive); under `Cc1cc2c(s1)c1cnn(Cc3cccc(C(F)(F)F)c3F)c(=O)c1n2C`, -1.74% (inactive).

For `CCOc1ccc(C(=O)Oc2ccc(-c3nc4ccccc4[nH]3)cc2)cc1[N+](=O)[O-]`, the “activity change, negative = inhibition” value is 2.62% (inactive). With `S=c1[nH]c2ccccc2n1CCc1ccccc1`, the “activity change, negative = inhibition” value was -8.31% (inactive). Same read-out and setting: under `CNc1oc(-c2ccc3c(c2)OCCO3)nc1C#N` stands 1.76% (inactive); under `CCCc1nnc(-c2cnn(C)c2N)n1CCCn1ccnc1`, 1.17% (inactive); under `Cc1ccc(-c2ccc(=O)n(CC(=O)N(C)C(C)c3cccs3)n2)cc1` (stereo not given), -7.22% (inactive). As for `Cc1ccc(CNc2ncnc3ccc(-c4ccc(C(=O)N(C)C)o4)cc23)o1`, the “activity change, negative = inhibition” value is -6.37% (inactive).

Turning to `Fc1cc(Nc2nc(-c3ccncc3)nc3ccccc23)ccc1-c1cc(F)c(F)c(F)c1`, the “activity change, negative = inhibition” value is 8.73% (inactive).

Turning to `Cc1c(C(=O)O)[nH]c2c1C(=O)CC(c1ccco1)C2` (stereo not given), the “activity change, negative = inhibition” value was -8.66% (inactive). Same read-out and setting: under `COc1ccc(C2Nc3ccccc3C(=O)N2Cc2ccco2)cc1COc1ccc(NC(C)=O)cc1` (stereo not given) stands 4.83% (inactive); under `N/C(=N\c1nnc(-c2ccncc2)s1)Nc1ccc(Cl)c(Cl)c1`, 7.38% (inactive). Turning to `Cc1cc2c(s1)c1cnn(Cc3ccccc3Cl)c(=O)c1n2C`, the “activity change, negative = inhibition” value was 4.23% (inactive). Still for that read-out and setting: under `CC(=O)Nc1sc2c(c1-c1cc3ccccc3s1)CCNC2` stands 14.6% (inactive). Take `Cc1ccc(NC(=O)CN2C(=O)N/C(=C\c3cccn3-c3ccc(C(=O)O)cc3)C2=O)cc1`: the Potency result was “inactive”. As to `O=C(Nc1ccc2c(c1)OCCO2)Nc1nnc(-c2ccncc2)s1`, the “activity change, negative = inhibition” value was -1% (inactive). Same read-out and setting: under `N#Cc1nc(NCC(F)F)c2ncn(-c3cccc(Cl)c3)c2n1` stands -3.86% (inactive). With `CCOC(=O)c1cccc(-n2cnc(/C=C3\NC(=O)N(CC(=O)O)C3=O)c2)c1`, the “activity change, negative = inhibition” value is 16.2% (inactive). Still for that read-out and setting: under `CCOc1ccccc1-c1nnc2n1N=C(c1c(OC)cccc1OC)CS2` stands 5.07% (inactive); under `Cc1ccc(OCCn2c(CCNC(=O)c3ccccn3)nc3ccccc32)cc1`, -7.54% (inactive); under `C=CCSc1nnc(-c2cccc3ccccc23)o1`, 5.96% (inactive). The same measure, in the same setting: under `Cc1ccnc(NC(=S)N2CCNCC2)c1` stands -1.7% (inactive). On the same count and under the same terms, the same measure for `Cc1csc(CNc2ncnc3cc(-c4ccc5c(c4)OCO5)ccc23)n1`: -0.0285% (inactive); for `Cn1nnnc1Sc1ncnc2scc(-c3ccccc3F)c12`: 2.65% (inactive); for `CC(=O)c1ccc(N2CCN(S(=O)(=O)c3ccc4[nH]c(=O)oc4c3)CC2)cc1`: 7.81% (inactive).

Turning to `CN(Cc1cncn1C)c1ncnc2ccc(-c3ccc4c(c3)OCO4)cc12`, the “activity change, negative = inhibition” value is -10.1% (inactive). On the same count and under the same terms, the same measure for `CC(=O)N1CCN(c2ccc(NCc3cccc(C)c3)cc2)CC1`: -15.5% (inactive); for `Cc1cc(-c2nnc3n2CCCCCCC3)c(C)n1-c1ccccc1`: 3.25% (inactive); for `O=C(c1ccccc1)N1CCN(c2nc(-c3ccc(Br)cc3)cs2)CC1`: 3.47% (inactive). As to `O=C1CCCC2=C1C1(CCSC1)N=C(Nc1nc3ccccc3o1)N2` (stereo not given), the “activity change, negative = inhibition” value is -24.2% (inactive).

Turning to `Oc1ccc(COc2cccc3ccccc23)c2cccnc12`, the “activity change, negative = inhibition” value is 2.17% (inactive).
